# Measurements as given in PubChem BioAssay (NCI).
# This is part of a sample that, as a whole, favours compounds with a hit. Of some 83,000 tested, about 20% had one in any assay.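 The endpoint reported here, percent growth, reads 100 for growth as untreated, 0 for no net growth and -100 for all cells dead.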 Values without a mark were called inactive. Calls of active or inactive are those of the source.
# System: A549/ATCC NSCLC
# Experiment: NCI-60 one-dose screen, 48 h (100 = growth as untreated, 0 = no growth, -100 = all killed)
# Details: 10 µM unless noted
# Method: Growth inhibition of the A549/ATCC human Non-Small Cell Lung tumor cell line is measured as a screen for anti-cancer activity. Cells are grown in 96 well plates and exposed to the test compound for 48 hours. Compounds are tested at a single concentration, which is 10^-5 M for most compounds. The reported endpoint is percent growth (GI% or GIPRCNT), where numbers from 0 - 100% represent growth inhibition, and numbers from -100% - 0 represent cell death. For example, a value of 40 represents 60% growth inhibition. A value of 0 means no net growth occurred over the course of the experiment. A value of -40 indicates 40% of cells at the beginning of the experiment died by the end of the experiment. A value of -100 means all cells are dead at the end of the experiment.
# NCI-60 Human Tumor Cell Lines Screen was performed using the standard one-dose NCI protocol, which is described in more detail at https://dtp.cancer.gov/discovery_development/nci-60/default.htm.
# Compounds with GIPRCNT values below 10 were considered active. Activity score was based on GIPRCNT using the following formula: […]
# Score is 0 for GIPRCNT values of 100 or above, 50 for GIPRCNT values of 0, and 100 for GIPRCNT values of -100.
row,Compound,growth
1,COC(=O)/C(CCC=C(C)C)=C1\[C@@H](OC(C)=O)C[C@@]2(C)[C@H]1C[C@@H](O)[C@H]1[C@@]3(C)CC[C@H](NC(=O)c4cnccn4)[C@@H](C)[C@@H]3CC[C@@]12C,97.9%
2,CCN1CCN(c2cc(C)c3cc(NC(=O)c4ccc(OC)c(OC)c4)ccc3n2)CC1,33.3%
3,CCCCNc1nc(NC(C)(C)C)nc(NC(C)(C)C)n1,56.3%
4,O=c1[nH]nnc2c1ncn2C1OC(CO)C(O)C1O (stereo not given),49.7%
5,Cc1ccc(C2CC(c3ccc(Nc4nc(NCCO)nc(Nc5ccc(Cl)cc5)n4)cc3)=NN2c2cc(Cl)cc(Cl)c2)cc1 (stereo not given),94.2%
6,CN=c1ccc2nc3ccc(N)cc3sc-2c1,9.37% (active)
7,O=c1oc2ccc(I)cc2c(=O)n1-c1ccc(Br)cc1F,7.12% (active)
8,O=C(COc1cc(O)c2c(=O)cc(-c3ccccc3)oc2c1)Nc1ccccc1C(F)(F)F,0.206% (active)
9,FC(F)(F)c1cccc(CNC2CCN(CCc3ccccc3)CC2)c1,77.5%
10,CC(C)(C)c1ccc(C2CC(=O)C3=C(C2)Nc2ccccc2N(C(=O)c2ccccc2Cl)C3c2ccc(F)cc2)cc1 (stereo not given),-3.2% (active)
11,CCOc1cc2c(cc1OCC)C(c1cc(C)c(O)c(C)c1)NCC2 (stereo not given),95.5%
12,CC1(C)CC2(C)OC2C2(C1)N=NC(=Nc1ccccc1)O2 (stereo not given),54.1%
13,O=C(CN1C=NC2C(N3CCOCC3)=NC=NC21)c1cccc2ccccc12 (stereo not given),90.1%
14,O=C(Nc1ccc(N2CCNCC2)cc1)c1[nH]ncc1Nc1cc(Oc2ccccc2)ncn1,-49.8% (active)
15,Cc1cccc2c(=O)c3c(sc12)c(NCCN)nc1ccccc13,-75.2% (active)
16,O=c1oc2ccc(Br)cc2c(=O)n1-c1ccc(Cl)cc1F,8.23% (active)
17,CC1CCCCN1CCCNC(=O)c1ccc2c(c1)sc1nc(-c3ccc(F)cc3)cn12 (stereo not given),108%
18,CCOC(=O)c1c2c(n3cccc(Cl)c13)C(=O)c1ncccc1C2=O,38.4%
19,COC(=O)c1c2c(c(C)[n+]([O-])c1C)C(=O)C=C(NCc1ccccc1)C2=O,-4.94% (active)
20,COc1ccc(Nc2nc(N/N=C/c3ccc(O)cc3)nc(Nc3ccc([N+](=O)[O-])cc3)n2)cc1,104%

row,Compound,growth
1,CCn1c(Cc2ccccc2Nc2c(Cl)cccc2Cl)nnc1SCC(=O)NN1C(=O)/C(=C/c2cccc(OC)c2OC)SC1=S,96.3%
2,O=C(CCc1nnc2sc(-c3ccc(Cl)cc3Cl)nn12)c1nc2ncccc2[nH]1,4.78% (active)
3,COc1ccc(Cn2cc(Cn3c(=O)c(-c4nc5ccccc5[nH]4)cc4ccccc43)nn2)c(OC)c1OC,9.33% (active)
4,COc1cc([C@@H]2NC(=O)NC(C)=C2C(=O)Nc2nc(-c3ccc(Cl)cc3)cs2)ccc1O,97.1%
5,CCN1CCN(C(=S)SCC(=O)Nc2nc3ccc(C)cc3s2)CC1,103%
6,O=C1Nc2ccccc2/C1=C/c1cccs1,95.2%
7,Cc1ccc(NC2=CC(=O)C(=O)c3ccccc32)c(C)c1,5.75% (active)
8,Nc1nc(Nc2cccc(F)c2)nc2ccccc12,46.3%
9,Cc1c(-c2csc(-n3nc(C(F)(F)F)cc3C(F)(F)F)n2)no[n+]1[O-],95.3%
10,CN(C)/C=C1\SC(=Nc2ccc(Cl)cc2)NC1=O,100%
11,COc1cc(NC(=O)CCSc2nc3ccccc3c(=O)n2CCc2ccccn2)cc(OC)c1OC,84%
12,NCCCNc1nc2ccccc2c2c(=O)c3cc(F)ccc3sc12,-29.3% (active)
13,COC(=O)/C(=C\c1c(C)[nH]c2ccccc12)S(=O)(=O)c1ccccc1,23.7%
14,COc1ccc(C(O)(CCC(C)C)C(CN2CCOCC2)c2ccc(Cl)cc2)cc1 (stereo not given),62.4%
15,CSc1nc2c(c(=O)[nH]1)N=C1c3ccccc3C(=O)C1C(c1ccccc1)N2 (stereo not given),51.6%
16,CCn1c(-c2nonc2Nc2ccc(OC)cc2)nc2ccccc21,93.5%
17,Oc1[nH]c2ccccc2c1N=Nc1nnc2n1N=C(c1ccccc1)CS2,69.1%
18,Cn1c(/C=C(\C#N)c2ccccc2)nc2c(N3CCOCC3)nc(Cl)nc21,30.4%
19,O=C(Nc1ccc(F)cc1F)c1cc(Cl)ccc1O,6.37% (active)
20,CC1(O)COCCCCOc2c(CN)cccc2NC(=O)c2nc(cnc2N)-c2ccc(cc2)S(=O)(=O)C(C)(C)C1 (stereo not given),-52.8% (active)
